Results on 42 molecules are retold here after PubChem BioAssay (NCATS).

Molecules are shown by their SMILES. Results filed as inconclusive are left out. Where a call stands in place of a potency, no number is given. Activity calls are given as the source filed them. Calls follow the shape of the dose curve; as a rule, active = well fitted curve in the direction sought with a large enough effect; inconclusive = small, poorly fitted or top-dose-only effect, or another doubt; inactive = no such curve, though single readings can be large; an effect the other way counts as inactive or inconclusive.

In experiment [1] the target is Aldehyde dehydrogenase, mitochondrial (Homo sapiens) (UniProt P05091). The experiment can be described thus: qHTS for Inhibitors of the Aldehyde Dehydrogenase Family (ALDH2) Primary screen (AID 2061308). Also: nearly all actives have a fitted effect of over 55% in size. In general terms: Quantitative high-throughput screening tests each substance at several concentrations.
Experiment [2] addresses Retinaldehyde dehydrogenase 3 (Homo sapiens) (UniProt P47895). Briefly: qHTS for Inhibitors of the Aldehyde Dehydrogenase Family (ALDH1A3) Primary screen (AID 2061315).

Turning to `Cc1ccc(-c2cc(C(=O)NCC[S+](=O)([O-])O)c3ccccc3n2)cc1C`, the Potency entry in experiment [1] and in experiment [2] was “inactive” in each case.
As for `COc1cc(F)c(S(=O)(=O)N2CCCN(S(=O)(=O)c3ccc(NC(C)=O)cc3)CC2)c(F)c1`, the Potency entry in experiment [1] and in experiment [2] was “inactive” in each case.
Take `CCC(CC)C(=O)OC12C(OC(=O)C(C)C)C(C)C3(O)C(C=C(CO)CC4(O)C(=O)C(C)=CC43)C1C2(C)C` (centres undefined): the Potency entry in experiment [1] and in experiment [2] was “inactive” throughout.
Regarding `CCNC(=O)c1ccc(-c2ccc3ncnc(NCCc4cnc[nH]4)c3c2)o1`, the Potency entry in experiment [1] and in experiment [2] was “inactive” in each case.
In the case of `C=C(C)C(=O)O[C@H]1CC2=CC(C/C(C)=C\[C@H]3OC(=O)C(=C)[C@H]13)OC2=O` (some centres undefined), the Potency entry in experiment [1] and in experiment [2] was “inactive” throughout.
On to `O=C(Nc1cccc(C(F)(F)F)c1)Nc1nnc(-c2ccncc2)s1`, for which the Potency result in experiment [1] and in experiment [2] was “inactive” throughout.
As for `O=C(OCC#CCSc1nnc(-c2ccc3ccccc3c2)o1)c1ccc(F)cc1`, the Potency result in experiment [1] and in experiment [2] was “inactive” each time.
In the case of `Cc1cn(-c2cccc(NC(=O)c3ccc(C)c(Nc4nccc(-c5cccnc5)n4)c3)c2)cn1`, the Potency entry in experiment [1] and in experiment [2] was “inactive” throughout.
On to `C=C(CCC1=C(C)[C@H]2[C@H](CC3[C@@H]4CC=C5C[C@@H](O)C[C@@H](O)[C@]5(C)C4[C@H](O)C[C@@]32C)O1)CO[C@@H]1O[C@H](CO)[C@@H](O)[C@H](O)[C@H]1O` (some centres undefined), for which the Potency entry in experiment [1] and in experiment [2] was “inactive” each time.
On to `CC(=O)Nc1sc2c(c1-c1nc3ccccc3s1)CCNC2`, for which the Potency entry in experiment [1] and in experiment [2] was “inactive” throughout.
For `COc1cccc(C2=Nn3c(nnc3-c3ccccc3O)SC2)c1`, the Potency entry in experiment [1] and in experiment [2] was “inactive” in each case.
Consider `O=[N+]([O-])c1ccccc1S(=O)(=O)N1CCN(S(=O)(=O)c2ccc3c(c2)OCCO3)CC1`, for which the Potency entry in experiment [1] and in experiment [2] was “inactive” each time.
For the molecule `Oc1ccc(CNc2cccc(C(F)(F)F)c2)c2cccnc12`, the Potency result in experiment [1] and in experiment [2] was “inactive” in each case.
Regarding `CCn1c2cc(C)sc2c2cnn(Cc3ccccc3F)c(=O)c21`, the Potency entry in experiment [1] and in experiment [2] was “inactive” each time.
`O=C1c2ccc(Nc3ccc(F)cc3F)cc2CCc2ccc(OCC(O)CO)cc21` (centres undefined): the Potency entry in experiment [1] and in experiment [2] was “inactive” in each case.
As for `N[C@H](C(=O)Nc1ccc(Cl)cc1C(=O)c1ccc[nH]1)c1ccccc1`, the Potency result in experiment [1] and in experiment [2] was “inactive” each time.
As to `O=C(OCC#CCSc1nnc(-c2cccc3ccccc23)o1)c1cc2ccccc2o1`, the Potency entry in experiment [1] and in experiment [2] was “inactive” in each case.
For `O=C1CCCC2=C1C1(CCCC1)N=C(Nc1nc3cc(-c4ccccc4)ccc3o1)N2`, the Potency result in experiment [1] and in experiment [2] was “inactive” each time.
On to `CC(=O)NCc1cc(Cl)c2cccnc2c1O`, for which the Potency entry in experiment [1] and in experiment [2] was “inactive” in each case.
On to `Cc1cc(C)n2ncc(C(=O)Nc3ccc(Br)cc3)c2n1`, for which the Potency entry in experiment [1] and in experiment [2] was “inactive” each time.
For the molecule `O=C(Nc1ccc(S(=O)(=O)Nc2nccs2)cc1)C1CCC2(CCC2)CC1`, the Potency result in experiment [1] and in experiment [2] was “inactive” each time.
As to `CCOc1ccc(CCNC(=O)c2cc3ccccc3o2)cc1OCC`, the Potency result in experiment [1] and in experiment [2] was “inactive” throughout.
Regarding `Cc1nc(CSc2ncnc3ccc(-c4ccc5c(c4)OCO5)cc23)cs1`, the Potency entry in experiment [1] and in experiment [2] was “inactive” in each case.
As to `CCc1cccc(CC)c1NC(=O)c1nn(C)c2c1CCc1cnc(Nc3ccc(C(=O)NC4CCN(C)CC4)cc3OC(F)(F)F)nc1-2`, the Potency result in experiment [1] and in experiment [2] was “inactive” throughout.
On to `COc1cc(O)c(C(CC(=O)N2CCCC(c3ccccc3)C2)c2ccc3c(c2)OCO3)c(OC)c1` (centres undefined), for which the Potency result in experiment [1] and in experiment [2] was “inactive” each time.
With `Cc1ccc(-c2cc(C(=O)O)c3cccc(C)c3n2)cc1C`, the Potency entry in experiment [1] and in experiment [2] was “inactive” in each case.
Take `N#CN1CCC(NC(=O)c2cccc(F)c2)CC1`: the Potency result in experiment [1] and in experiment [2] was “inactive” in each case.
For the molecule `CN(C)S(=O)(=O)c1ccc(-c2nc(NCc3ccc(-c4ccnc(C(F)(F)F)c4)cc3)c3ccccc3n2)cc1`, the Potency entry in experiment [1] and in experiment [2] was “inactive” each time.
`Cn1nnnc1Sc1ncnc2scc(-c3ccc(Br)cc3)c12`: the Potency entry in experiment [1] and in experiment [2] was “inactive” each time.
Consider `O=S(=O)(c1ccc2c(c1)OCCO2)N1CCN(S(=O)(=O)c2ccccc2OC(F)(F)F)CC1`, for which the Potency entry in experiment [1] and in experiment [2] was “inactive” throughout.
Regarding `O=[S+]([O-])(c1ccc(-c2ccccc2)cc1)N1CCN([S+](=O)([O-])c2ccc3c(c2)OCCO3)CC1`, the Potency entry in experiment [1] and in experiment [2] was “inactive” throughout.
In the case of `O=C(CNC(=O)c1ccc(Cl)cc1)OC(C(=O)Nc1cc(C(F)(F)F)ccc1Cl)c1ccccc1` (centres undefined), the Potency result in experiment [1] and in experiment [2] was “inactive” each time.
Turning to `CC1=CCC(O)C2(C)CCC3C(C)C(=O)OC3C12` (centres undefined), the Potency result in experiment [1] and in experiment [2] was “inactive” in each case.
Take `O=C1CCc2cc(S(=O)(=O)Nc3ccc(Cl)c(Cl)c3)c(F)cc2N1`: the Potency entry in experiment [1] and in experiment [2] was “inactive” in each case.
Turning to `O=C([C@H](Cc1ccc(O[S+](=O)([O-])c2cccc3cnccc23)cc1)N[S+](=O)([O-])c1cccc2cnccc12)N1CCN(Cc2ccccc2)CC1`, the Potency entry in experiment [1] and in experiment [2] was “inactive” each time.
With `CC(=O)c1ccc(N2CCN(S(=O)(=O)c3ccc4c(c3)oc(=O)n4C)CC2)cc1`, the Potency result in experiment [1] and in experiment [2] was “inactive” throughout.
Consider `CCC1=CC2CN(C1)Cc1c([nH]c3ccccc13)[C@@](C(=O)OC)(c1cc3c(cc1OC)N(C)[C@H]1[C@@](O)(C(=O)OC)[C@H](OC(C)=O)[C@]4(CC)C=CCN5CC[C@]31[C@@H]54)C2` (some centres undefined), for which the Potency entry in experiment [1] and in experiment [2] was “inactive” throughout.
Turning to `CC(=O)c1ccc(NC(=O)c2cnn3c(C)cc(C)nc23)cc1`, the Potency entry in experiment [1] and in experiment [2] was “inactive” each time.
Turning to `Cc1ccc(-c2ccc(=O)n(CC(=O)NCCc3ccccn3)n2)cc1`, the Potency result in experiment [1] and in experiment [2] was “inactive” in each case.
`Cc1cc(/C=C2/C(=O)Nc3ccccc32)cc(C)c1O`: the Potency result in experiment [1] and in experiment [2] was “inactive” in each case.
For `CCCn1c(-c2ccc(F)cc2)nc2c(NCCN3CCOCC3)nc(C)nc21`, the Potency result in experiment [1] and in experiment [2] was “inactive” in each case.
Regarding `COc1ccccc1-c1ncc(C)c(NCc2ccc(-c3cccnc3)cc2)n1`, the Potency result in experiment [1] and in experiment [2] was “inactive” in each case.
